KB-3-1 tox = kills parental KB-3-1 adenocarcinoma cells; KB-3-1 viability, CellTiter-Glo ATP luminescence, 72 h; Potency, µM (top dose mostly 46.1 µM), most hits filed as cytotoxic; 400,000 compounds, 1.4% hits; AID 1347075; note: % is set by controls: 0 for no effect and ±100 for the full control effect; nearly all actives have a fitted effect of over 60% in size
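Here the drug-naive KB-3-1 line serves as comparator for MDR sub-line selectivity; cells received compound titrations, 72 h at 37 °C, then CellTiter-Glo readout.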
SW480 rerep = DNA re-replication induction in SW480 cells; Potency, µM (doses to about 46.1 µM), without a hit: top-dose re-replication activation, usual class: activators; SW480 DNA re-replication, Hoechst DNA content imaging, 48 h; 340,000 compounds, 1.8% hits; AID 624297; note: % of control where 0% means no effect; nearly all actives have a fitted effect of over 55% in size
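DNA re-replication was detected as more nuclei of elevated Hoechst intensity after 48 hr exposure to compound (23 nL pinned per well of 250 cells).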
KB-V1 MDR tox = KB-V1 MDR subline cytotoxicity; KB-V1 MDR cells viability, CellTiter-Glo, 72 h; Potency, µM (top dose mostly 46.1 µM), usual class: cytotoxic; 400,000 compounds, 3.4% hits; AID 1347076; note: % is set by controls: 0 for no effect and ±100 for the full control effect; nearly all actives have a fitted effect of over 60% in size
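In this primary screen, KB-V1 cells overexpressing P-gp are incubated with library compounds (lowest to highest concentration) for 72 h at 37 degrees C before a luminescent ATP viability read.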
MCF10A rereplic = DNA re-replication induction in MCF 10a cells; MCF 10A DNA re-replication, Hoechst nuclear intensity, 48 h; Potency, µM (titrated, usually from 46.1 µM), without a hit: at the highest dose activity, positive = re-replication, hits mostly activators; 350,000 compounds, 2.9% hits; AID 624296; note: % of control where 0% means no effect; nearly all actives have a fitted effect of over 50% in size
ELG1 DNA repair = blocks ELG1-dependent DNA repair in HEK293T cells. Potency, µM (highest dose often 46.1 µM), for inactives: at the top dose activity change, negative = inhibition, hits mostly inhibitors. AID 504467. HEK293T ELG1-luciferase reporter, luminescence, 16 h; DNA damage induced by 5-fluorouridine. 330,000 compounds, 2.3% hits; note: % is set by controls: 0 for no effect and ±100 for the full control effect; nearly all actives have a fitted effect of over 55% in size
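Step one: seed 2,000 cells per well. Step two: pin-transfer compound or DMSO alongside 5-fluorouridine. Step three: incubate 16 hr, 37 °C, 5% CO2. Step four: add ONE-Glo, wait 30 min, read luminescence.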
An asterisk follows results filed as active; i = inactive; ? = inconclusive; / = not tested or not shown; ! = not active in a repeat; [ ] = remark or other dose. Compounds with a hit are over-represented: about 8.1% of the library has one in this group of screens. Calls come from the whole dose curve; as a rule, active = well fitted curve in the direction sought with a large enough effect; inconclusive = small, poorly fitted or top-dose-only effect, or another doubt; inactive = no such curve, though single readings can be large; an effect the other way counts as inactive or inconclusive. Potency is the fitted concentration of half-maximal effect.

SMILES	KB-3-1 tox	SW480 rerep	KB-V1 MDR tox	MCF10A rereplic	ELG1 DNA repair
COc1ccc(C(=O)c2sc(Nc3ccccc3)nc2N)cc1	i	?	13µM*!	?	?
COc1ccc(/C=N/NC(=O)c2[nH]c3ccc(Br)cc3c2-c2ccccc2)c(C(=O)O)c1OC	i	1%	i	26%	?
CC1CCN(C(=O)c2cc3nc(-c4ccccc4)cc(-c4ccccc4)n3n2)CC1	i	15%	i	16µM*	?
CCOC(=O)c1c(Nc2cccc(C(=O)OC)c2)nnc(-c2ccccc2)c1-c1ccccc1	i	/	13µM*	/	/
O=C(Cc1csc(Nc2nc(=S)[nH]c3ccccc23)n1)NCc1cccc(Cl)c1	i	-6%	?	?	1%
COC(=O)C[C@@H]1CC[C@@H](NS(=O)(=O)c2cccc(OC)c2)[C@@H](CO)O1	i	/	i	/	/
Cn1c(=O)c2c(nc(CN3CCN(c4ccccc4)CC3)n2Cc2c(F)cccc2Cl)n(C)c1=O	i	-3%	?	5%	10µM*
CC(C)Oc1ccccc1-c1cc(C(=O)N/N=C/c2cccnc2)c2ccccc2n1	i	1%	i	?	14%
CCOC(=O)[C@]12CCCC=C1N(Cc1ccc(Cl)cc1Cl)C(=O)[C@H](CC(=O)NCc1cccc(C(F)(F)F)c1)C2	?	/	16µM*	/	/
Cc1cc(OCC(=O)Nc2ccc(Br)cc2)cc2c1C(=O)CC(C)(C)O2	i	?	i	?	15µM*
O=C(CNC(=O)c1ccc2c(c1)OCO2)N/N=C/c1cccc([N+](=O)[O-])c1	i	4%	i	-4%	3%
Cc1cccc(C)c1OCc1cc(C(=O)N2CC3C[C@@H]4CC2C[C@H](C3)C4)no1	i	1%	?	18µM*	?
COc1ccc(NC(=O)Nc2cccc3c2O[C@H](CN(C)C(=O)Nc2ccc(OC)cc2)[C@@H](C)CN([C@H](C)CO)C3=O)cc1	i	-3%	i	38%	9.2µM*
Cn1cc(S(=O)(=O)c2ccc(Cl)cc2)c(=O)c2cc(F)c(N3CCCC3)cc21	i	/	i	/	/
CCc1nc2ccc(C(=O)NCCOc3ccc(OC)cc3)cn2c1N(C)C(=O)Cc1ccccc1	i	/	i	/	/
CNC(=O)c1sc(N2N=C3/C(=C\c4ccccc4)CCCC3C2c2ccccc2)nc1C (stereo not drawn)	/	8.2µM*	/	?	/
CN(C)c1ccc(C=C2SC(=S)NC2=O)cc1	i	0%	i	13%	/
COC(=O)NNS(=O)(=O)c1ccc(C)cc1	i	26µM*	i	0%	13%
Cc1cc(Nc2cccc([N+](=O)[O-])c2)c2ccccc2n1	i	-27%	?	?	-12%
COc1ccc(C(=O)CCC(=O)O)c2ccccc12	/	-8%	/	1%	/
COc1ccc(Nc2nc3[nH]c(=O)cc(O)c3s2)cc1	i	2%	i	16%	12%
CCOC(=O)C1CCCN(c2cc(C)nc3cc(-c4ccc(F)cc4)nn23)C1 (stereo not drawn)	i	-4%	i	3%	?
COc1ccc(NC(=O)CSc2cc(C)ccc2C)cn1	i	-5%	i	1%	-7%
CN1CCC(N(C)C(=O)c2ccccc2Nc2ccc(SC(F)F)cc2)CC1	i	-5%	i	8.2µM*	13%
C/C(=N\NC(=O)c1c(C)nc2ccccn12)c1cccc([N+](=O)[O-])c1	i	-15%	?	-5%	?
SMILES	KB-3-1 tox	SW480 rerep	KB-V1 MDR tox	MCF10A rereplic	ELG1 DNA repair
Cc1ccc(-c2nnc(OCc3cccnc3)c3ccccc23)cc1	i	-5%	16µM*	-4%	?
Cc1ccc(C)c(N2CCN(C(=O)c3cc4cc5ccc(C)cc5nc4o3)CC2)c1	i	/	i	/	/
COc1ccccc1CNc1nc(NCc2ccccc2)nc2ccsc12	i	/	i	/	/
COc1ccc(CCNC(=O)C(=O)NCC2OCCN2S(=O)(=O)c2ccc(Cl)cc2)cc1OC (stereo not drawn)	i	-5%	i	12%	?
c1ccc(N2CC3COc4ccccc4C3=N2)cc1 (stereo not drawn)	i	15µM*	i	13µM*	/
O=Cc1ccccc1OCCCOc1cccc2cccnc12	i	96%	i	18µM*	23%
O=C(COC(=O)CN1C(=O)C2CCCCC2C1=O)NCc1ccc(Cl)cc1Cl (stereo not drawn)	i	-6%	i	-2%	5%
O=C(Nc1ccccc1)C1=C[C@H](c2ccc(C(F)(F)F)cc2)C[C@H](OCc2ccc(CO)cc2)O1	i	1%	i	26µM*	0%
CCSc1nc(-c2cccs2)nc2ccccc12	i	-5%	i	?	-15%
CCOc1cc(Br)c(C=O)cc1OCC	?	13µM*	i	?	27%
Cc1cccc(-c2nc3c(s2)CCc2onc(-c4ccc(Br)cc4)c2-3)c1	i	-1%	i	9%	15%
COc1ccc(CCNC(=O)C2CCN(C(=O)c3ccc(F)cc3)CC2)cc1	i	?	i	0.65µM*	-5%
CCCCn1c(SCc2ccc(C(=O)OC)o2)nc2cc(S(N)(=O)=O)ccc21	18µM*	0%	?	-3%	10µM*
O=C(NN=Cc1cc(Cl)ccc1[N+](=O)[O-])c1ccco1	i	-4%	15µM*	0%	/
O=C1C(Cl)=C(Nc2cccc(O)c2)C(=O)N1Cc1ccccc1	i	14%	i	?	-8%
Cc1c(Cc2ccccc2)c(=O)oc2c(C)c(OCC(=O)N[C@@H](Cc3ccccc3)C(=O)O)ccc12	i	?	i	4%	1%
Cn1cnc(C(=O)NC2CCN(C(=O)OC(C)(C)C)CC2)c1C(=O)NC1CCN(C(=O)OC(C)(C)C)CC1	i	-9%	i	?	10µM*
CN(C)c1cccc(S(=O)(=O)N2CCCN(S(=O)(=O)c3ccc4c(c3)OCCO4)CC2)c1	i	/	i	/	/
CC1C(=O)N(Cc2cn(CC3CCCCC3)nn2)CCS(=O)(=O)N1Cc1ccc(-c2ccc(Cl)cc2)cc1 (stereo not drawn)	?	/	18µM*	/	/
CCN(CC)CCCNC(=O)c1ccc2c(c1)N(Cc1c(F)cccc1Cl)C(=O)c1ccccc1S2	?	/	i	/	/
CCOc1cc(/C=N/O)cc(Br)c1OCC	i	-2%	?	?	?
Oc1ccc(/C=N/Nc2ccc(C(F)(F)F)cn2)cc1	?	9.2µM*	i	-1%	?
CCCC1=Nc2cc(C(=O)NCCc3ccccc3)ccc2Sc2ccc(C)cc21	7.3µM*	/	?	/	/
O=C(CN1C(=O)CC(c2ccco2)Sc2ccccc21)Nc1ccc(OC(F)(F)F)cc1 (stereo not drawn)	i	/	i	/	/

Assay outcomes from PubChem BioAssay.
